# Only some compounds are listed: those with a hit (about 11% of all), similar ones and a draw of the others.
# Pf growth 96h: P. falciparum growth inhibition at 96 hours; P. falciparum luciferase reporter growth, 96 h; Potency, µM (highest dose often 28.7 µM), actives largely listed as inhibitors; hit rate 6.9% among 320,000
#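 Plates of compound plus infected erythrocytes (2% hematocrit, 0.05% parasitemia final) incubate 96 hours, 37 C, 5% CO2. Detection reagent added; reduced luminescence from the parasites' luciferase reporter flags inhibition.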
# NS1 inh: influenza NS1 inhibition | Potency, µM (top dose mostly 46.1 µM) | hit rate 0.4% among 270,000 | AID 2326; calls by dose curve; also: actives are rising curves; nearly all actives have a fitted effect of over 50% in size
#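 Read-out: OD600 growth recovery of NS1-expressing budding yeast. Cells grown overnight at 30C in -URA glucose medium, washed, resuspended and diluted 1:100 in 2% galactose assay medium, pH 6.0. Same strain lacking NS1 served as positive control.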
# Sm TGR block: blocks Schistosoma mansoni thioredoxin glutathione reductase; purified TGR, DTNB reduction, TNB absorbance 405 nm; Q962Y6; Potency, µM (highest dose often 114 µM), most hits filed as inhibitors; hit rate 3% among 360,000; also: nearly all actives have a fitted effect of over 60% in size
#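 Kinetic colorimetric format: TGR-catalysed, NADPH-driven DTNB reduction monitored via TNB absorbance. Enzyme dispensed at 20 nM; compound exposure 15 min at room temperature before reaction start.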
# AMA1 RON2 block: inhibitors of Plasmodium falciparum AMA1-RON2 interaction. AlphaScreen AMA1-biotinylated RON2 peptide binding. Potency, µM (doses to about 58.2 µM), actives largely listed as inhibitors. hit rate 0.2% among 360,000. AID 720542; also: nearly all actives have a fitted effect of over 45% in size
#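 AMA1 (3D7) with his tag at 25 nM final met compounds first, then biotinylated RON2 peptide at 25 nM; detection used donor plus acceptor beads, 10 µg/mL apiece, read by AlphaScreen after 30 min at room temperature.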
# Pf growth 48h: P. falciparum growth inhibition at 48 hours (one generation); Potency, µM (top dose mostly 28.7 µM), most hits filed as inhibitors; hit rate 5.9% among 310,000; P. falciparum luciferase growth in erythrocytes, 48 h
#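 First compound was added to culture medium, then infected red cells at 0.1% parasitemia and 2% hematocrit (final). After incubation at 37 C under 5% CO2, luciferase detection reagent was dispensed and light output recorded.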
# A number is an active result; . = inactive; ? = inconclusive; / = not tested or not shown. Unless noted, calls follow the shape of the dose curve; as a rule, active = well fitted curve in the direction sought with a large enough effect; inconclusive = small, poorly fitted or top-dose-only effect, or another doubt; inactive = no such curve, though single readings can be large; an effect the other way counts as inactive or inconclusive.
SMILES,Pf growth 96h,NS1 inh,Sm TGR block,AMA1 RON2 block,Pf growth 48h
COc1cc(NC(=O)C(C)C)ccc1NC(=O)c1ccco1,.,.,.,.,.
COc1cc([C@@H]2CC=C(C(=O)O)[C@H](c3ccccc3F)N2S(=O)(=O)c2ccc(C)cc2)cc(OC)c1OC,10µM,/,.,.,10µM
CCN(CC)c1ccc(NC(=O)c2ccccn2)cc1S(=O)(=O)Nc1ccccc1OC,10µM,/,.,.,5.9µM
COc1cccc(-n2c(SCc3ccccc3C)nc3c([nH]c4ccccc43)c2=O)c1,/,/,.,/,/
Cc1ccc2nc3c(cc(C(=O)NCC4CCCO4)c(=N)n3CC3CCCO3)c(=O)n2c1 (centres undefined),.,.,.,.,.
Cc1c(NC(=O)C(C)OC(=O)/C=C/c2ccco2)c(=O)n(-c2ccccc2)n1C (centres undefined),.,/,45µM,.,.
Cc1cc(Cl)ccc1OCC(=O)N(Cc1ccco1)Cc1ccco1,/,/,.,/,/
CC(=O)c1ccc(N2C(=O)C3C(C2=O)C(C(=O)c2ccc(Cl)cc2)N2CCCC32)cc1 (centres undefined),.,.,13µM,.,?
CC(C)(C)C(=O)CNS(=O)(=O)c1ccc(S(=O)(=O)NC2CC2)cc1,?,.,.,.,.
COc1ccc(S(=O)(=O)CCC(=O)NCCc2cccc(C)c2)cc1,?,.,.,.,/
COc1ccc(OCc2n(CC(=O)OC3CC(C)CCC3C(C)C)c3ccccc3[n+]2C)cc1 (centres undefined),?,.,.,.,1µM
Cc1ccc2c(c1)nnn2C1CCN(C(=O)NC23CC4CC(CC(C4)C2)C3)CC1,.,.,.,/,.
COc1ccc(C(C(=O)NC2CCCCC2)N(C(=O)c2sc(C)nc2C)c2ccc(C(C)=O)cc2)cc1 (centres undefined),9.3µM,?,.,.,?
O=c1[nH]nc(N2CCOCC2)c(=O)[nH]1,.,.,.,.,.
N=c1n(CCN2CCCCC2)c2ccccc2n1CC(O)COc1ccccc1 (centres undefined),.,.,.,.,?
CCCN(CCC)C(=O)Cn1c(=O)n(Cc2ccc(C(=O)NCCc3ccc(OC)c(OC)c3)cc2)c(=O)c2ccccc21,/,/,.,/,/
COc1ccc(Nc2cc(NCCCO)c([N+](=O)[O-])c3nonc23)cc1,?,.,.,.,?
O=C(CC(c1ccccc1)c1ccccc1O)N1CCCC1 (centres undefined),/,.,.,.,.
CCCC(=O)Nc1ccccc1Sc1ncnc2scc(-c3ccccc3)c12,.,.,.,.,4.7µM
COc1cc([C@@H]2CC=C(C(=O)O)[C@H](c3ccc(F)cc3)N2S(=O)(=O)c2ccc(C)cc2)cc(OC)c1OC,1.9µM,/,.,.,3.3µM
CCCCNc1c2c3c(cccc3n(C)c1=O)C(=O)c1ccccc1-2,?,.,.,.,?
O=C(Nc1ccc(Br)cc1)c1cccc(S(=O)(=O)N2CCc3ccccc32)c1,/,/,.,/,/
COc1ccccc1CC(NC(C)=O)C(=O)NC1CCN(C(=O)c2ccc([N+](=O)[O-])cc2)CC1 (centres undefined),6.6µM,.,.,.,.
O=C(c1ccc(Cl)cc1)C1C2C(=O)N(c3ccccc3)C(=O)C2C2CCCN21 (centres undefined),15µM,.,?,.,?
COc1ccc(C(CC(=O)N2CCCC(C)C2)c2c(OC)cc(OC)c3c(-c4ccccc4)cc(=O)oc23)cc1 (centres undefined),12µM,.,?,.,9.3µM
SMILES,Pf growth 96h,NS1 inh,Sm TGR block,AMA1 RON2 block,Pf growth 48h
CCOC(=O)C1=C(C)Nc2sc(C(=O)c3ccc(OC)cc3)c(N)c2C1c1ccc(C(=O)OC)cc1 (centres undefined),5.9µM,.,.,.,7.4µM
C#CCOCCOCCOCCNc1nc(N2CCN(C(=O)Cn3cc(CCO)nn3)CC2)nc(N2CCN(C(=O)Cn3cc(CCO)nn3)CC2)n1,/,/,/,.,/
O=C(COC(=O)CCNS(=O)(=O)c1ccccc1F)Nc1nnc(-c2ccccc2)o1,?,/,.,.,?
Cc1ccc(-c2csc(Nc3ccc(S(N)(=O)=O)cc3)n2)o1,.,.,1.8µM,.,.
O=C(Nc1ccccc1)C1CCCN(C(=O)c2ccc(F)cc2)C1 (centres undefined),.,/,.,.,?
N#CC1=C(N)NC(SCC(=O)c2ccc(Br)cc2)=C(C#N)C12CCCCC2,14.7µM,.,.,.,?
CC(C)C[C@H]1CNC(=S)N1C[C@H]1CCCN1C[C@H](Cc1ccc(O)cc1)N1C[C@H](Cc2ccc(O)cc2)N(CC2CCCCCC2)C1=S,/,/,/,.,/
CCn1cc(/C=C(\NC(=O)c2ccccc2OC)C(=O)N2CCN(C)CC2)c2ccccc21,.,.,.,.,.

# Screening data from PubChem.
